From PubChem BioAssay (NCI)
This is part of a sample that, as a whole, favours compounds with a hit. Of some 83,000 tested, about 20% had one in any assay.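 Treatment: one concentration, 48 hours, 96-well format. Scoring: percent growth, with anything below 10 considered active.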 Active and inactive are the calls of the source.

How the values were obtained:
Assay in all cases: NCI-60 one-dose screen, 48 h (100 = growth as untreated, 0 = no growth, -100 = all killed)
Conditions in all cases: 10 µM unless noted
[1] = tested on: NCI-H23 lung
[2] = tested on: NCI-H226 lung
[3] = tested on: NCI-H322M lung
[4] = tested on: HOP-62 NSCLC
[5] = tested on: NCI-H460 lung
[6] = tested on: HOP-92 NSCLC
[7] = tested on: NCI-H522 lung
[8] = tested on: A549/ATCC NSCLC
[9] = tested on: 786-0 renal
[10] = tested on: COLO 205 colon
[11] = tested on: DU-145 prostate
[12] = tested on: K-562 leukemia
[13] = tested on: MALME-3M melanoma
[14] = tested on: MDA-MB-231 breast
[15] = tested on: RXF 393 renal
[16] = tested on: SF-268 CNS
[17] = tested on: SF-295 CNS
[18] = tested on: SF-539 CNS
[19] = tested on: UACC-257 melanoma
[20] = tested on: M14 melanoma

Measured: growth

COc1ccc(NC(=O)N/N=C/c2c[nH]c3ccccc23)cc1
active: [7] -34.7% | [10] 4.05% | [18] -13.6%
inactive: [1] 40% | [2] 34.7% | [3] 43.2% | [4] 44.1% | [5] 14.9% | [6] 69.5% | [8] 45.6% | [9] 44.8% | [11] 27.6% | [12] 17.8% | [13] 61.9% | [14] 44.7% | [15] 20.2% | [16] 55.7% | [17] 16.4% | [19] 72.9% | [20] 29.7%

CN(C)c1nc(NCCNS(=O)(=O)c2ccc(C3=Nc4c(N)nc(N)nc4NC(c4ccc(Cl)cc4)C3)cc2)nc(N2CCOCC2)n1 (stereo not given)
inactive: [1] 69.2% | [2] 58.6% | [3] 69.3% | [4] 57.1% | [5] 59.1% | [7] 65.3% | [8] 63.4% | [9] 40.7% | [10] 66.5% | [11] 67.1% | [12] 15.7% | [13] 62.4% | [14] 12% | [16] 53.4% | [17] 38.5% | [18] 43% | [19] 75.7% | [20] 45.5%
active: [6] -10.8% | [15] 2.28%

O=C(Nc1nc2ccc([N+](=O)[O-])cc2s1)Nc1ccc(Cl)cc1Cl
inactive: [1] 18.2% | [2] 61.1% | [3] 72.2% | [4] 39.8% | [5] 27.6% | [6] 29.1% | [7] 20.3% | [8] 55.8% | [9] 19.6% | [10] 74.7% | [11] 64.1% | [12] 24.6% | [13] 52.4% | [15] 20% | [16] 66.1% | [17] 17.2% | [18] 11.7% | [19] 60.3% | [20] 77.9%
active: [14] 1.5%

CCN1CCN(Cc2ccc(C(=O)Nc3cccc(Nc4ccc5c(OC)cccc5n4)c3)cc2C(F)(F)F)CC1
active: [1] -96.1% | [2] -85.8% | [3] -100% | [4] -63.5% | [5] -69% | [6] -75.1% | [7] -83.3% | [8] -68% | [9] -73% | [10] -67.5% | [11] -57.9% | [12] 0.423% | [13] -94.8% | [14] -94% | [15] -93.3% | [16] -19.1% | [17] -95.3% | [18] -100% | [19] -82.8% | [20] -74.8%

CC1CCc2c(sc3nc(SCC(=O)c4cccc([N+](=O)[O-])c4)n(-c4ccccc4)c(=O)c23)C1 (stereo not given)
inactive: [1] 47.4% | [2] 66.6% | [3] 97.9% | [4] 77.7% | [5] 97.1% | [6] 85.5% | [7] 54.3% | [8] 89.7% | [9] 56.6% | [10] 106% | [11] 63.1% | [12] 57.1% | [13] 111% | [14] 10.1% | [15] 99.9% | [16] 73.2% | [17] 74.2% | [19] 97.8% | [20] 80.6%
active: [18] -10.9%

O=C(Nc1nc2ccc([N+](=O)[O-])cc2s1)Nc1ccccc1F
inactive: [2] 10.9% | [8] 12.2% | [10] 21.9% | [11] 25.8% | [16] 29.5% | [20] 16.5%
active: [1] 6.62% | [3] 8.1% | [4] 6.89% | [5] 2.96% | [6] -3.78% | [7] -16.6% | [9] 7.95% | [12] 7.7% | [13] -2.16% | [14] 4.62% | [15] 5.7% | [17] 3% | [18] -8.34% | [19] -4.98%

O=C1/C(=C/c2cnc(-c3ccccc3)s2)SC(=S)N1Cc1ccc2c(c1)OCO2
active: [17] 9.27%
inactive: [1] 47.1% | [2] 75.6% | [3] 92.2% | [4] 12.2% | [5] 97.2% | [6] 48.6% | [7] 47.5% | [8] 101% | [9] 31.2% | [10] 125% | [11] 86% | [12] 42.1% | [13] 70.2% | [14] 76.9% | [15] 10.5% | [16] 44.6% | [18] 23.3% | [19] 108% | [20] 107%
